# This is one part of a sample in which the strongest signals are shown more often than they occur.
# B1: MUC1-SEA-mFcIgG2a (Homo sapiens), P15941 (SEA domain only) (protein)
# chain: DAAQPARRAVRSSSELTSEQKLISEEDLSRLVHNGTSARATTTPASKSTPFSIPSHHSDTPTTLASHSTKTDASSTHHSTVPPLTSSNHSTSPQLSTGVSFFFLSFHISNLQFNSSLEDPSTDYYQELQRDISEMFLQIYKQGGFLGLSNIKFRPGSVVVQLTLAFREGTINVHDVETQFNQYKTEAASRYNLTISDASVSDVPFPFSAQSGSDDDDKALEPRGPTIKPCPPCKCPAPNLLGGPSVFIFPPKIKDVLMISLSPIVTCVVVDVSEDDPDVQISWFVNNVEVHTAQTQTHREDYNSTLRVVSALPIQHQDWMSGKEFKCKVNNKDLPAPIERTISKPKGSVRAPQVYVLPPPEEEMTKKQVTLTCMVTDFMPEDIYVEWTNNGKTELNYKNTEPVLDSDGSYFMYSKLRVEKKNWVERNSYSCSVVHEGLHNHHTTKSFSRTPGKHHHHH
# How the values were obtained:
# Test in all cases: glycan array binding signal (z-score within array); higher = stronger binding
# Conditions in all cases: glycan notation: IUPAC condensed, linker removed
# Fuc(a1-2)Gal = biological target: Fuc(a1-2)Gal
# Procedure, shortened: (§1)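 The Consortium for Functional Glycomics database supplied 3228 glycan arrays, of which those lacking an available protein sequence were dropped. The binding signal, a within-array Z-score, was averaged across arrays of the same protein sequence and across linkers. Negative scores can be read as non-binding.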
# Fuc(a1-2)Gal(b1-3)GalNAc = biological target: Fuc(a1-2)Gal(b1-3)GalNAc
# Procedure, shortened: as §1
# [1] = biological target: Fuc(a1-2)Gal(b1-3)GalNAc(b1-3)Gal
# Procedure, shortened: as §1
# Fuc(a1-2)Gal(b1-3)GlcNAc = biological target: Fuc(a1-2)Gal(b1-3)GlcNAc
# Procedure, shortened: as §1
# Fuc(a1-2)Gal(b1-4)Glc = biological target: Fuc(a1-2)Gal(b1-4)Glc
# Procedure, shortened: as §1
# [2] = biological target: Fuc(a1-2)Gal6S(b1-4)Glc6S
# Procedure, shortened: as §1
# Fuc(a1-2)[Gal(a1-3)]Gal = biological target: Fuc(a1-2)[Gal(a1-3)]Gal
# Procedure, shortened: as §1
# [3] = biological target: Fuc(a1-2)[GalNAc(b1-3)]Gal
# Procedure, shortened: as §1
# [4] = biological target: Fuc(a1-3)[Gal(b1-4)]GlcNAc
# Procedure, shortened: as §1
# [5] = biological target: Fuc(a1-3)[Gal(b1-4)]GlcNAc(b1-2)Man(a1-6)[Gal(b1-4)GlcNAc(b1-2)Man(a1-3)]Man(b1-4)GlcNAc(b1-4)GlcNAc
# Procedure, shortened: as §1
# [6] = biological target: Fuc(a1-3)[Gal(b1-4)]GlcNAc(b1-4)Gal(b1-4)[Fuc(a1-3)]GlcNAc(b1-4)Gal(b1-4)[Fuc(a1-3)]GlcNAc
# Procedure, shortened: as §1
# [7] = biological target: Fuc(a1-3)[Gal3S(b1-4)]GlcNAc6S
# Procedure, shortened: as §1
# [8] = biological target: Gal(b1-4)GlcNAc(b1-6)Gal(b1-4)GlcNAc(b1-6)GalNAc
# Procedure, shortened: as §1
# [9] = biological target: Gal3S(b1-3)[Fuc(a1-4)]GlcNAc
# Procedure, shortened: as §1
# Gal3S(b1-4)Glc6S = biological target: Gal3S(b1-4)Glc6S
# Procedure, shortened: as §1
# Gal3S6S(b1-4)GlcNAc6S = biological target: Gal3S6S(b1-4)GlcNAc6S
# Procedure, shortened: as §1
# Gal4S6S(b1-4)GlcNAc = biological target: Gal4S6S(b1-4)GlcNAc
# Procedure, shortened: as §1
# Gal6S(b1-4)Glc6S = biological target: Gal6S(b1-4)Glc6S
# Procedure, shortened: as §1
# [10] = biological target: GlcNAc(a1-6)Gal(b1-4)GlcNAc
# Procedure, shortened: as §1
# GlcNAc(b1-3)Gal = biological target: GlcNAc(b1-3)Gal
# Procedure, shortened: as §1
# [11] = biological target: GlcNAc(b1-4)Gal(b1-4)GlcNAc
# Procedure, shortened: as §1
# [12] = biological target: GlcNAc(b1-4)[GlcNAc(b1-6)]GalNAc
# Procedure, shortened: as §1
# [13] = biological target: Man(a1-2)Man(a1-3)[Man(a1-6)]Man(a1-6)[Man(a1-2)Man(a1-3)]Man(b1-4)GlcNAc(b1-4)GlcNAc
# Procedure, shortened: as §1
# [14] = biological target: Man(a1-3)[Man(a1-6)]Man(b1-4)GlcNAc(b1-4)GlcNAc
# Procedure, shortened: as §1
# Man(a1-6)Man = biological target: Man(a1-6)Man
# Procedure, shortened: as §1
# [15] = biological target: Neu5Ac(a2-6)Gal(b1-4)GlcNAc(b1-2)Man(a1-3)[Gal(b1-4)GlcNAc(b1-2)Man(a1-6)]Man(b1-4)GlcNAc(b1-4)GlcNAc
# Procedure, shortened: as §1
# [16] = biological target: Neu5Ac(a2-6)Gal(b1-4)GlcNAc(b1-3)Gal(b1-4)GlcNAc
# Procedure, shortened: as §1
# [17] = biological target: Neu5Ac(a2-8)Neu5Ac(a2-3)[GalNAc(b1-4)]Gal(b1-4)Glc
# Procedure, shortened: as §1
binder,measurement,setting,value
B1,glycan array binding signal (z-score),Fuc(a1-2)Gal,-0.228
same,glycan array binding signal (z-score),Fuc(a1-2)Gal(b1-3)GalNAc,-0.514
same,glycan array binding signal (z-score),[1],7.39
same,glycan array binding signal (z-score),Fuc(a1-2)Gal(b1-3)GlcNAc,0.04
same,glycan array binding signal (z-score),Fuc(a1-2)Gal(b1-4)Glc,0.163
same,glycan array binding signal (z-score),[2],1.99
same,glycan array binding signal (z-score),Fuc(a1-2)[Gal(a1-3)]Gal,0.424
same,glycan array binding signal (z-score),[3],-0.373
same,glycan array binding signal (z-score),[4],0.485
same,glycan array binding signal (z-score),[5],-0.32
same,glycan array binding signal (z-score),[6],-0.045
same,glycan array binding signal (z-score),[7],1.11
same,glycan array binding signal (z-score),[8],-0.381
same,glycan array binding signal (z-score),[9],-0.332
same,glycan array binding signal (z-score),Gal3S(b1-4)Glc6S,2.09
same,glycan array binding signal (z-score),Gal3S6S(b1-4)GlcNAc6S,3.49
same,glycan array binding signal (z-score),Gal4S6S(b1-4)GlcNAc,0.978
same,glycan array binding signal (z-score),Gal6S(b1-4)Glc6S,2.14
same,glycan array binding signal (z-score),[10],-0.14
same,glycan array binding signal (z-score),GlcNAc(b1-3)Gal,-0.151
same,glycan array binding signal (z-score),[11],-0.565
same,glycan array binding signal (z-score),[12],-0.223
same,glycan array binding signal (z-score),[13],-0.266
same,glycan array binding signal (z-score),[14],-0.235
same,glycan array binding signal (z-score),Man(a1-6)Man,-0.113
same,glycan array binding signal (z-score),[15],-0.245
same,glycan array binding signal (z-score),[16],-0.465
same,glycan array binding signal (z-score),[17],-0.453
